# Reference: the supplement of paper PMC9446081
# ± gives the standard deviation of the averaged measurements.
# Legend:
# Assay in all cases: relative enzymatic activity vs untreated control (fraction); higher = less inhibition
# Conditions in all cases: 100 µM; incubation time: 2 h at 37 C
# [1] = tested on: DNA gyrase
# Description: (§1)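 In vitro enzymatic inhibition assays (ProFoldin kits) for 12 purified essential E. coli enzymes or complexes, each treated with 218 active antibacterial compounds at 100 µM for 2 h at 37°C. Read-outs were fluorescence or absorbance (phosphate detection, dye binding), converted to activity via standard curves and expressed relative to untreated DMSO controls.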
# [2] = target: DNA helicase (UniProt P0ACB1)
# DNA helicase, sequence (P0ACB1 whole entry): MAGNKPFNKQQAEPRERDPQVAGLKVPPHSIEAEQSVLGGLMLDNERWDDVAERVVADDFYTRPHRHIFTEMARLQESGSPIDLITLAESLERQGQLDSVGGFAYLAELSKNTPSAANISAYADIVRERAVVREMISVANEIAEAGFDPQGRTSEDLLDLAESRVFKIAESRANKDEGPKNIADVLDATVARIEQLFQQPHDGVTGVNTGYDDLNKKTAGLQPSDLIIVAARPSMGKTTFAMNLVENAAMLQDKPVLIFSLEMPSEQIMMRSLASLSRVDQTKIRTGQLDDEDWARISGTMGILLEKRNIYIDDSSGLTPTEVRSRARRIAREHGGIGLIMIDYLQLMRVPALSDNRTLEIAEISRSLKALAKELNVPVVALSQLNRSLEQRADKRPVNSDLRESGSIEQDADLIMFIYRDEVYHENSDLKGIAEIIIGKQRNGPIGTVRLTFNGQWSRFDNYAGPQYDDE
# Description: as §1
# [3] = target: DNA ligase (UniProt B1XA82)
# DNA ligase, sequence (B1XA82 whole entry): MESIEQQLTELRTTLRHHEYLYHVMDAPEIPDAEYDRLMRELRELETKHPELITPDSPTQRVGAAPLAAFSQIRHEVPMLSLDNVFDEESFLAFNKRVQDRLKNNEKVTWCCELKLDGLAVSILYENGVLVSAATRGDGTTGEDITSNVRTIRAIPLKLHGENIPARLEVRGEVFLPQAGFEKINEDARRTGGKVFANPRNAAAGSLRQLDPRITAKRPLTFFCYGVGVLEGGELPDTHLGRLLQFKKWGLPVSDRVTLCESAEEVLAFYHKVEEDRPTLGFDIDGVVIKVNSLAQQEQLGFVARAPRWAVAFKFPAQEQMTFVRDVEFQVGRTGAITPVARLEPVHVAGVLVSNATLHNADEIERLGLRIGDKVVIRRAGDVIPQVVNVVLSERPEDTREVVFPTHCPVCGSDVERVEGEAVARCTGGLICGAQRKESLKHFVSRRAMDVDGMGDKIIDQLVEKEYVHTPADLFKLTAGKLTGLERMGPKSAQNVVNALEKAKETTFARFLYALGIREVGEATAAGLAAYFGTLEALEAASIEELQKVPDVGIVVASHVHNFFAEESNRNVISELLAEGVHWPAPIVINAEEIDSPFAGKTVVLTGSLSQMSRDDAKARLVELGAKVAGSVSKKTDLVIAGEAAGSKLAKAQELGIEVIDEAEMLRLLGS
# Description: as §1
# [4] = target: DNA polymerase (UniProt P10443)
# DNA polymerase, sequence (P10443 whole entry): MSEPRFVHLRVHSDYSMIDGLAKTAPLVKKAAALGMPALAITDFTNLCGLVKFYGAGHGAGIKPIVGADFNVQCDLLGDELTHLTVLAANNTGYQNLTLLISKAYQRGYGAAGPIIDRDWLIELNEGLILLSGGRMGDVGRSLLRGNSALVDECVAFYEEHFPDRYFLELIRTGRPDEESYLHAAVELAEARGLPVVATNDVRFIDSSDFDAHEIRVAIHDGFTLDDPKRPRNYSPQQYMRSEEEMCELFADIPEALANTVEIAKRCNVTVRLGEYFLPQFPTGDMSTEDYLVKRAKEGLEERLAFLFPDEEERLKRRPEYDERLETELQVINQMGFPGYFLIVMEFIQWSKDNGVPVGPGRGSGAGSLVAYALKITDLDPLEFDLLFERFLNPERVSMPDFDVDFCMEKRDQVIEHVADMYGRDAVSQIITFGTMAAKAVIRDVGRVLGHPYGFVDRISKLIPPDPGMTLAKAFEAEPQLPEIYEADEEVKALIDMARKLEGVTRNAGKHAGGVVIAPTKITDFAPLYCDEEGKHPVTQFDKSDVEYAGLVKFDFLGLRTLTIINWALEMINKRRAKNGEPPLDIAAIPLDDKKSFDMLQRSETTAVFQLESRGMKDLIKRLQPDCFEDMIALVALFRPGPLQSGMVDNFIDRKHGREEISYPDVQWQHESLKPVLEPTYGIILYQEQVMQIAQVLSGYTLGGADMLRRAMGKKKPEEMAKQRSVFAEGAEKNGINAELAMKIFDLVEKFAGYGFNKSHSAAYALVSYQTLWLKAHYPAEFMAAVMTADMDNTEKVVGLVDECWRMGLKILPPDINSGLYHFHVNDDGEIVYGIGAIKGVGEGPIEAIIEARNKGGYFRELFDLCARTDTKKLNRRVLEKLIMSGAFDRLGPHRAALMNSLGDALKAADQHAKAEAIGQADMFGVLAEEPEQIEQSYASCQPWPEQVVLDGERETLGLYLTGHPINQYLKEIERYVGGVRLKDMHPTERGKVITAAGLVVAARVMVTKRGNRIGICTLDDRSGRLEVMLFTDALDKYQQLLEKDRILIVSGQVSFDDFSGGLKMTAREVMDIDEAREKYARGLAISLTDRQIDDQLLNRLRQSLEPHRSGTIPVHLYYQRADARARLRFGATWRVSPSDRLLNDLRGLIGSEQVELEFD
# Description: as §1
# [5] = target: DNA primase (UniProt P0ABS7)
# DNA primase, sequence (P0ABS7 whole entry): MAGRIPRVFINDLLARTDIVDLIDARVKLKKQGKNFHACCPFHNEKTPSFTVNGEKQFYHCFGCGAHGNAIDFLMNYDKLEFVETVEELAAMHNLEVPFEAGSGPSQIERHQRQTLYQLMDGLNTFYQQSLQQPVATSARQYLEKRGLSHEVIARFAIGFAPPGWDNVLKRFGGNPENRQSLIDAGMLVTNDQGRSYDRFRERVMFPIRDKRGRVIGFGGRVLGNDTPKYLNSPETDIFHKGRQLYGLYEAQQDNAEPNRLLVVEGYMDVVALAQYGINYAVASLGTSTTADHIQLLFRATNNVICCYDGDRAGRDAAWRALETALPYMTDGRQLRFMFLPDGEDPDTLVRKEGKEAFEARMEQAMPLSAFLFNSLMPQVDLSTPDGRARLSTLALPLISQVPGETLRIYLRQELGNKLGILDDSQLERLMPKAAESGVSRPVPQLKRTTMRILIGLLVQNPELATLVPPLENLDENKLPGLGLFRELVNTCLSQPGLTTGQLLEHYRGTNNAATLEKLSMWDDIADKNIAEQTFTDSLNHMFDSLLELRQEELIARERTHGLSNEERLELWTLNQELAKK
# Description: as §1
# [6] = target: GlmU (UniProt A7ZTU1)
# GlmU, sequence (A7ZTU1 whole entry, looked up): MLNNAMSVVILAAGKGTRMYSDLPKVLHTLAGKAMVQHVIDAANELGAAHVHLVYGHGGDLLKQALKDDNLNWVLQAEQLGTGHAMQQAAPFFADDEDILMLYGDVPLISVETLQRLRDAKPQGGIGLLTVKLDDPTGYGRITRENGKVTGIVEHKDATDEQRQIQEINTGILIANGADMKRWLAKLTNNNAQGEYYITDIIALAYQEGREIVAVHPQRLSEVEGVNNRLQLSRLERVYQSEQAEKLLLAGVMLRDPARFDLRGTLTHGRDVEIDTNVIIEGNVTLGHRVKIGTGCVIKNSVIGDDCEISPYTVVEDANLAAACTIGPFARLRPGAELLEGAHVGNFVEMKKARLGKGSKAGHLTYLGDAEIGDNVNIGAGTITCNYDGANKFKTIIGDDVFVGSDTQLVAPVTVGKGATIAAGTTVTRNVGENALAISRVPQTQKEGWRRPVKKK
# Description: as §1
# [7] = target: Guanlyate kinase (UniProt Q0TBG1)
# Guanlyate kinase, sequence (Q0TBG1 whole entry): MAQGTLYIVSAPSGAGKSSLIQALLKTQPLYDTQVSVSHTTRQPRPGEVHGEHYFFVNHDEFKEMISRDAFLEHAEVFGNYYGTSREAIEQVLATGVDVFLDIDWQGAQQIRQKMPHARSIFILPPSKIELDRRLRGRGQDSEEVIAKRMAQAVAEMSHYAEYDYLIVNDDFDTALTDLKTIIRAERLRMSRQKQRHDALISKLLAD
# Description: as §1
# [8] = target: MurA (UniProt Q3YX52)
# MurA, sequence (Q3YX52 whole entry): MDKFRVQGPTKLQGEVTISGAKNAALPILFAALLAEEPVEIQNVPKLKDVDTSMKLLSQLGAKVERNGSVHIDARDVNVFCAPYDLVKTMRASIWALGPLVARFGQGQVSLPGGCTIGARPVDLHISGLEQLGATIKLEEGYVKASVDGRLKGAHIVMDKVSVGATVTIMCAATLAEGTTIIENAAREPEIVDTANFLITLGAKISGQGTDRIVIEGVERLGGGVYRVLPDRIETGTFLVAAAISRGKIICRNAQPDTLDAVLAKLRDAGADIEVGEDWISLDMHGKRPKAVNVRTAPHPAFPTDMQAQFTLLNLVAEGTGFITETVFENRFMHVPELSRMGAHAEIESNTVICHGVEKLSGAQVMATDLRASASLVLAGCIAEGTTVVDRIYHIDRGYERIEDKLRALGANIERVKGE
# Description: as §1
# [9] = target: T1, MurD (UniProt P14900)
# T1 sequence (whole entry): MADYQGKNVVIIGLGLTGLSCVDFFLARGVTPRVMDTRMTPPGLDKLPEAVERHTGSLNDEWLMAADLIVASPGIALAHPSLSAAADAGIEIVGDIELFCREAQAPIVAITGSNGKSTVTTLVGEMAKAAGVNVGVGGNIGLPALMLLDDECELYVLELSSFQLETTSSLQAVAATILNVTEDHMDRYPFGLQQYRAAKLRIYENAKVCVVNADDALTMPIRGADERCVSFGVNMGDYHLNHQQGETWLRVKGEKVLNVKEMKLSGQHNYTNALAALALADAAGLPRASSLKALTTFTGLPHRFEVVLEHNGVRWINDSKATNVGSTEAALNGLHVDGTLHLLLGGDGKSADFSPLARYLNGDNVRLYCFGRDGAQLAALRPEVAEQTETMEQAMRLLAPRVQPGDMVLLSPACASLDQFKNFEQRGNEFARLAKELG
# Description: as §1
# [10] = target: T2, MurF (UniProt P11880)
# T2 sequence (whole entry): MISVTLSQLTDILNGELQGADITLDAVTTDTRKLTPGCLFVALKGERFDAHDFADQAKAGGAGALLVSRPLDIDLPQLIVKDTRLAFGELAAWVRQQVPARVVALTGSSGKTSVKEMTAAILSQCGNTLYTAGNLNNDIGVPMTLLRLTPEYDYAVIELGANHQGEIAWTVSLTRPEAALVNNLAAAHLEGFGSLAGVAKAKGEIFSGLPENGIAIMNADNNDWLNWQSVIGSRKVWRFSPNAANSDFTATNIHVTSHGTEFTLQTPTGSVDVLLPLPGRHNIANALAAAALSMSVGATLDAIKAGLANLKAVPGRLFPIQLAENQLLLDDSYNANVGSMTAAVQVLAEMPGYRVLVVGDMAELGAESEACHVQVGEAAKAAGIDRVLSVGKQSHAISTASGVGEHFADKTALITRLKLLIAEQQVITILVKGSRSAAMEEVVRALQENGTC
# Description: as §1
# [11] = tested on: RNA polymerase
# Description: as §1
SMILES,relative enzymatic activity [1],relative enzymatic activity [2],relative enzymatic activity [3],relative enzymatic activity [4],relative enzymatic activity [5],relative enzymatic activity [6],relative enzymatic activity [7],relative enzymatic activity [8],relative enzymatic activity [9],relative enzymatic activity [10],relative enzymatic activity [11]
Nc1nc(/C(=N/O)C(=O)N[C@@H]2C(=O)N3C(C(=O)O)=C(/C=C4\CCN([C@@H]5CCNC5)C4=O)CS[C@H]23)ns1,0.279 ± 0.18,0.389 ± 0.35,0.901 ± 0.11,1.08 ± 0.3,0.816 ± 0.035,0.83 ± 0.021,0.881 ± 0.12,0.0852 ± 0.03,0.57 ± 0.38,1.1 ± 0.069,0.561 ± 0.045
Cl.O=C(O)c1cn(-c2ccc(F)cc2)c2cc(N3CCNCC3)c(F)cc2c1=O,0.0194 ± 0.027,0.484 ± 0.099,1.18 ± 0.41,1.19 ± 0.31,0.688 ± 0.12,0.955 ± 0.031,0.73 ± 0.11,0.698 ± 0.044,0.595 ± 0.41,0.919 ± 0.24,0.228 ± 0.089
CC(C)(C)CC(C)(C)c1ccc(OCCOCC[N+](C)(C)Cc2ccccc2)cc1.[Cl-],0.0482 ± 0.068,0.0168 ± 0.00082,0.917 ± 0.17,0.4 ± 0.06,0.709 ± 0.21,0.121 ± 0.031,0.439 ± 0.06,0.0623 ± 0.0083,0.114 ± 0.033,0.193 ± 0.035,0.838 ± 0.16
Cl.NC1CCN(c2c(F)cc3c(=O)c(C(=O)O)cn(C4CC4)c3c2Cl)C1 (stereo not given),0.213 ± 0.3,0.622 ± 0.2,0.994 ± 0.13,1.08 ± 0.17,0.872 ± 0.014,0.974 ± 0.019,0.92 ± 0.21,0.73669 ± 0.0002,0.606 ± 0.42,0.977 ± 0.24,0.809 ± 0.07
N[C@H]1CCN(c2nc3c(cc2F)c(=O)c(C(=O)O)cn3-c2ccc(F)cc2F)C1,0.206 ± 0.29,0.461 ± 0.041,0.91 ± 0.23,1.17 ± 0.24,0.774 ± 0.035,0.955 ± 0.026,0.852 ± 0.12,0.521 ± 0.22,0.586 ± 0.39,0.924 ± 0.25,0.929 ± 0.12
CO/N=C(\C(=O)N[C@@H]1C(=O)N2C(C(=O)O)=C(CSC(=O)c3ccco3)CS[C@H]12)c1csc(N)n1,0.0013 ± 0.0018,0.049 ± 0.0096,0.817 ± 0.063,0.312 ± 0.026,0.533 ± 0.092,0.492 ± 0.17,0.778 ± 0.12,0.0403 ± 0.017,0.125 ± 0.094,0.82 ± 0.26,0.602 ± 0.68
Cn1cc(-c2[nH]c3cc(NC(=O)[C@H](N)C4CCCCC4)cc4c3c2C=NNC4=O)cn1,0.0124 ± 0.018,0.0463 ± 0.061,0.703 ± 0.085,0.083 ± 0.099,≤ 0,0.899 ± 0.013,0.0166 ± 0.0039,0.348 ± 0.12,0.599 ± 0.43,1.13 ± 0.017,0.191 ± 0.029
NCCONC(=O)[C@@H]1CC[C@@H]2CN1C(=O)N2OS(=O)(=O)O,0.796 ± 0.34,0.527 ± 0.074,1.08 ± 0.078,1.13 ± 0.22,0.762 ± 0.033,1.02 ± 0.082,1.01 ± 0.12,0.709 ± 0.27,0.562 ± 0.36,0.971 ± 0.24,0.902 ± 0.075
CN(C)c1ccc(O)c2c1C[C@@H]1C[C@@H]3[C@@H](N(C)C)C(=O)C(C(N)=O)=C(O)[C@]3(O)C(=O)[C@H]1C2=O,0.00646 ± 0.0091,0.123 ± 0.0035,0.699 ± 0.021,0.021 ± 0.0081,0.424 ± 0.027,0.655 ± 0.21,0.152 ± 0.014,0.0751 ± 0.025,0.665 ± 0.43,1.21 ± 0.043,0.00236 ± 0.0021
CO/N=C(\C(=O)N[C@@H]1C(=O)N2C(C(=O)O)=C(CSc3nnnn3C)CS[C@H]12)c1csc(N)n1,1.08 ± 0.03,0.544 ± 0.23,0.749 ± 0.049,1.15 ± 0.25,0.827 ± 0.017,1.09 ± 0.046,0.883 ± 0.091,0.157 ± 0.032,0.611 ± 0.42,1.16 ± 0.11,0.8391 ± 0.00096
Cc1cc(C2CCCCC2)n(O)c(=O)c1.NCCO,1.114 ± 0.0086,0.546 ± 0.12,1.28 ± 0.12,1.29 ± 0.34,0.751 ± 0.22,1.12 ± 0.0031,1.05 ± 0.04,0.975 ± 0.045,0.678 ± 0.45,1.02 ± 0.2,0.8877 ± 0.0077
CN[C@@H]1[C@H](O[C@H]2[C@H](O[C@@H]3[C@@H](O)[C@H](O)[C@@H](NC(=N)N)[C@H](O)[C@H]3NC(=N)N)O[C@@H](C)[C@]2(O)CO)O[C@@H](CO)[C@H](O)[C@H]1O.CN[C@@H]1[C@H](O[C@H]2[C@H](O[C@@H]3[C@@H](O)[C@H](O)[C@@H](NC(=N)N)[C@H](O)[C@H]3NC(=N)N)O[C@@H](C)[C@]2(O)CO)O[C@@H](CO)[C@H](O)[C@H]1O,0.527 ± 0.36,0.498 ± 0.089,1.09 ± 0.32,1.08 ± 0.055,0.853 ± 0.0042,1.001 ± 0.0056,0.983 ± 0.047,0.803 ± 0.02,0.922 ± 0.86,0.524 ± 0.73,0.481 ± 0.52
Nc1c2ccccc2nc2ccccc12,0.766 ± 0.37,0.595 ± 0.097,0.519 ± 0.092,1.01 ± 0.28,0.573 ± 0.14,0.933 ± 0.059,0.3108 ± 0.001,0.74 ± 0.14,0.589 ± 0.38,0.94 ± 0.25,0.505 ± 0.016
CON=C(C(=O)NC1C(=O)N2C(C(=O)[O-])=C(COC(C)=O)CSC12)c1csc(N)n1.[Na+] (stereo not given),0.696 ± 0.52,0.4103 ± 0.0017,0.569 ± 0.58,1.11 ± 0.28,0.68 ± 0.16,0.914 ± 0.13,1.04 ± 0.053,0.0697 ± 0.016,0.575 ± 0.37,0.939 ± 0.19,0.608 ± 0.48
CON=C(C(=O)NC1C(=O)N2C(C(=O)OCOC(=O)C(C)(C)C)=C(C=Cc3scnc3C)CSC12)c1csc(N)n1 (stereo not given),0.894 ± 0.26,0.379 ± 0.064,1.24 ± 0.4,1.24 ± 0.33,0.894 ± 0.029,0.914 ± 0.031,0.794 ± 0.14,0.253 ± 0.062,0.568 ± 0.41,0.893 ± 0.24,0.872 ± 0.034
